Test results: paper PMC5540273 (PLoS ONE, 2017)

Key:
Conditions in all cases: concentration: 1 μM, replicates: in singlicate; n = 1
MEK5 = tested on: T1, MEK5
T1 construct: gene MAP2K5

MEK6 = tested on: T2, MEK6
T2 construct: gene MAP2K6

MELK = tested on: MELK
MERTK = tested on: MERTK
MET = tested on: MET
MINK = tested on: T3, MINK
T3 construct: gene MINK1

MKK7 = tested on: MKK7
MKNK1 = tested on: MKNK1
MKNK2 = tested on: MKNK2
MLCK = tested on: T4, MLCK
T4 construct: gene MYLK3

MLK1 = tested on: T5, MLK1
T5 construct: gene MAP3K9

MLK2 = tested on: MLK2
MLK3 = tested on: MLK3
MRCKA = tested on: MRCKA
MRCKB = tested on: T6, MRCKB
T6 construct: gene CDC42BPB

MST1R = tested on: MST1R
MST1 = tested on: T7, MST1
T7 construct: gene STK4

MST2 = tested on: T8, MST2
T8 construct: gene STK3

MST3 = tested on: T9, MST3
T9 construct: gene STK24

MST4 = tested on: MST4
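Further: KINOMEscan kinase panel screen.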

Row | Structure (SMILES) | %Inh (MEK5) [%] | %Inh (MEK6) [%] | %Inh (MELK) [%] | %Inh (MERTK) [%] | %Inh (MET) [%] | %Inh (MINK) [%] | %Inh (MKK7) [%] | %Inh (MKNK1) [%] | %Inh (MKNK2) [%] | %Inh (MLCK) [%] | %Inh (MLK1) [%] | %Inh (MLK2) [%] | %Inh (MLK3) [%] | %Inh (MRCKA) [%] | %Inh (MRCKB) [%] | %Inh (MST1R) [%] | %Inh (MST1) [%] | %Inh (MST2) [%] | %Inh (MST3) [%] | %Inh (MST4) [%]
1 | COc1ccc(Nc2nccc(N3CCC(NC(=O)Nc4cccc(OC)c4)C3)n2)cc1 (stereo not drawn) [GSK1379742] | 46 | 0 | 7 | 19 | 0 | 0 | 0 | 3 | 0 | 0 | 0 | 0 | 25 | 11 | 0 | 9 | 0 | 31 | 0 | 0
2 | Clc1ccc(-c2nn3ncccc3c2-c2ccnc(Nc3ccc4c(c3)OCCO4)n2)cc1 [GW829116] | 33 | 20 | 0 | 0 | 0 | 23 | 0 | 0 | 0 | 0 | 0 | 16 | 0 | 34 | 0 | 0 | 0 | 9 | 0 | 0
3 | O=c1[nH]cc(-c2ccc(N3CCOCC3)cc2)c2sc(-c3cn[nH]c3)cc12 [GSK2276055] | 8 | 29 | 17 | 7 | 0 | 26 | 0 | 0 | 9 | 19 | 0 | 0 | 0 | 0 | 0 | 31 | 0 | 32 | 29 | 0
4 | COc1cc(Nc2nccc(N3CCC(NC(=O)c4cc5ccccc5s4)C3)n2)cc(OC)c1OC (stereo not drawn) [GSK1379760] | 88 | 0 | 15 | 45 | 31 | 0 | 38 | 30 | 21 | 0 | 58 | 46 | 53 | 11 | 0 | 39 | 9 | 0 | 11 | 100
5 | COCCOCCOc1cc2ncc3c4ccc(C#N)cc4[nH]c3c2cc1OC | 100 | 0 | 54 | 0 | 10 | 90.9 | 0 | 95.4 | 99.7 | 95.8 | 22 | 0 | 53 | 12 | 24 | 0 | 12 | 76 | 0 | 0
6 | O=C(Nc1cccc(-c2nn3ccccc3c2-c2ccnc(Nc3cccc(C(F)(F)F)c3)n2)c1)c1c(F)cccc1F [GSK292658] | 80 | 0 | 0 | 37 | 0 | 2 | 0 | 0 | 1 | 0 | 0 | 0 | 0 | 4 | 4 | 0 | 11 | 0 | 0 | 3
7 | O=C(Nc1cccc(Oc2ccc3nc(NC(=O)C4CC4)cn3n2)c1)c1ccccc1C(F)(F)F | 99.8 | 14 | 15 | 26 | 7 | 2 | 0 | 0 | 0 | 0 | 6 | 4 | 0 | 24 | 0 | 23 | 10 | 18 | 0 | 0
8 | CC(=O)N1CCN(c2ccc(Nc3nccc(-c4sc(C(C)C)nc4-c4cccc(NS(=O)(=O)c5cccc(Cl)c5)c4)n3)cn2)CC1 [GSK1660437] | 99.8 | 0 | 57 | 44 | 0 | 18 | 0 | 7 | 51 | 0 | 33 | 33 | 46 | 0 | 0 | 15 | 4 | 0 | 6 | 1
9 | CN(C)S(=O)(=O)c1cc(-c2ccc3nccc(-c4cccc(S(N)(=O)=O)c4)c3c2)cnc1N [GSK1669921] | 56 | 0 | 0 | 33 | 0 | 19 | 0 | 0 | 4 | 0 | 0 | 22 | 0 | 0 | 0 | 32 | 20 | 2 | 5 | 6
